# Test results from the supplement of paper PMC11417369.
# ± gives the standard deviation of the averaged measurements. In all, about 25,000 sequences were measured (“ln(normalized median fluorescence intensity)”: median about 7.9, highest 2% from about 11 on). The sample as a whole holds a higher share of the highest values than the screen did.
# Tested on: PfAP2-I AP2 domain 3 (GST-tagged)
# Experiment: gcPBM binding intensity (ln(normalized median fluorescence intensity)); higher = stronger DNA binding
# Method in brief: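 GST-tagged P. falciparum DNA-binding domains produced in E. coli were incubated for 1 h on an Agilent 4 × 180k array of primer-extended double-stranded 36-bp intergenic genomic probes with negative controls. Binding intensity is the highest Masliner-normalised natural-log median intensity across replicate spots of either probe orientation, with bound protein detected by Alexa488 anti-GST antibody at 488 nm.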
row,Sequence,gcPBM binding intensity (ln)
1,CAGTTGTTAATTTGTGTGCACCAAATATTATACATA,11 ± 0.33
2,TTTTTTTTTAAGCAAAGGAAATCAAAATAAAAATAT [CACACA_negctrl_site719],7.92 ± 0.56
3,TATAAATTAAAATCAGTGCATATTTTGAAAAACCTC,9.19 ± 0.41
4,ATATATTTTAGGAGAGTGCATTTAATATTATTTAAT [GTGCAC_site9444],10.7 ± 0.62
5,TAAGTATATATATTTACACACATTTGTTTTTTTTTA [CACACA_site3784],7.57 ± 0.6
6,AAAAAAAAAAAAAAGGTGCAAATAAATTAACCTTAT,11.4 ± 0.44
7,ATTATTATATAGTGTGCATGCAATATTAATAAAACC [TGCATGCA_site245],8.79 ± 0.52
8,ATATATCATATTATAGTGCATTTATAATAATATTAT,10.8 ± 0.13
9,ATTATTAATAATTGTGTGCACAAATATTTATATGCT,10.815 ± 0.007
10,CAAATAGCTAGCTGTGCACACAAACATATTTTCCAA [CACACA_site879],9.66 ± 0.23
11,TGTTCTATTCTATTATTATTTACAAATTATAAATAA [GTGCAC_negctrl_site232],7.89 ± 0.37
12,ATTTATGGAAAAAGAACACACAATCAAACAAAAATA [CACACA_site3707],8.01 ± 0.57
13,TATTTTAAAACAAAAATATAATTTCATAAAAATATA [CACACA_negctrl_site394],7.2 ± 0.47
14,ATAAATTATATTCAAGTGCATGTAACTTATTATTAT,8.29 ± 0.32
15,TTTTTTTTTTTTTTTGCACACTATATTTAATATAAG [CACACA_site2444],9.42 ± 0.21
16,TTTTTTAAAATATAAAATATGTACAAATATGTTGAA [GTGCAC_negctrl_site379],7.97 ± 0.3
17,ATAAAGATTAACAAAGTGCATTTATATATATAATCT [GTGCAC_site9407],9.865 ± 0.092
18,CATTAAAATATGAGATGTACACAATATCTATTATAT [XGTACX_site4979],7.82 ± 0.51
19,TATTAATTTCTTTTTTCTCATCACTTTCAAAATGAA [CACACA_negctrl_site1055],7.9 ± 0.47
20,AGAAGAAAAGTAAAAAGTACATTATTCATGGCCTAT [XGTACX_site5601],7.46 ± 0.7
21,TCTATGAATTAATATGCATGTAACGTATTTATACTT [TGCATGCA_site669],7.67 ± 0.83
22,CTATATTTCGTTGGACGTACAAATGTGATAATTAGG [XGTACX_site3232],8.06 ± 0.46
23,ATTAAGACACATTGCACACGTGCACCCATAGAAAAA [CACACA_site408],11.02 ± 0.099
24,AATTTTTAGAAGAACACACACATATATATTATGACC [CACACA_site246],7.75 ± 0.65
25,CTTAAAATATATTTAGTGCATATACTAATATATTAT,10.2 ± 0.45

row,Sequence,gcPBM binding intensity (ln)
1,TATCAAAGTAGAAGAGATCGATGTCATATTGTGATG [GTGCAC_negctrl_site42],7.73 ± 0.75
2,AAACAAAGGGAACATGTGCACTTACAAAAAAAAAGA,9.78 ± 0.28
3,ATAACAAAAAAAAAGGTGCTACAAAATGAATAAAAA [GTGCAC_site9659],9.12 ± 0.3
4,ACATATTAAATATGAGTGCAATATATATATATATAA,10.9 ± 0.43
5,TTATTAAAAATGGTATGTACGCACATAATATATATA [XGTACX_site3230],8.56 ± 0.51
6,ATAAATTCATATATGAGTACTAAAAATATCTTTTTC [XGTACX_site5541],7.61 ± 0.45
7,AGTAGATTTTTATTAGTGCATTTTATACTACAAAAA,9.71 ± 0.24
8,ACATATACAAGACACACACACAACGTTTTAATAAAT [CACACA_site7017],8.12 ± 0.46
9,AAAAAAAAAAAATTATGTACATATTATATATAATGG [XGTACX_site2885],7.77 ± 0.45
10,CATATATATCGTAATGCACACATGTAATTTCATAAT [CACACA_site811],11 ± 0.92
11,TAAATAATTTATAAGTGTACTATTATTGCACGAATA [XGTACX_site7715],11.1 ± 0.57
12,TTATAATTTTTGAGCACACACAAGCATATATATATA [CACACA_site1798],9.475 ± 0.049
13,TTTCCAATTAGTTTTGCATGTTGAAAAAATGTTGGA [TGCATGCA_site1035],7.71 ± 0.52
14,ATATCGGGTGCATTAACACACATTTATTTGAATAAA [CACACA_site2350],11.7 ± 0.79
15,AATAATACATCCTTAGTGCAGAAATAAAAATTAAGC [GTGCAC_site9955],9.76 ± 0.24
16,TACTTTTTTTTTTTTTTTTTTTTTTTTTCCCTTTTT [CACACA_negctrl_site761],7.47 ± 0.53
17,ACGTGTATTTATTTAGTGCACTTTATATTTTTTCTT [GTGCAC_site9426],11.5 ± 0.28
18,GGTTAAAAAAAGCATACACACTATCCTCTTTGCTCT [CACACA_site7246],7.9 ± 0.65
19,ATATTTTATATAATAGTGCAAATAATATTAAATAAT,10.8 ± 0.37
20,CATTTATATAAAAGAACACACATATAAAATATTATT [CACACA_site3601],7.66 ± 0.52
21,TTGTTTTTGTTCTTGGGTACTTAAATTATAAATGAT [XGTACX_site113],8.07 ± 0.45
22,TCTTTTTTCATATTTTCACACATGTCTTTATATTTA [CACACA_site6025],8.28 ± 0.65
23,TATAATAATATAATGGTGCATGTATATAACCATATA,9.21 ± 0.14
24,ATATATCATAATAAAAGTACTTATATATTTTATATA [XGTACX_site560],7.59 ± 0.33
25,ATTTTAATAAAATATGTACACACATACACCCATATA [CACACA_site8326],8.15 ± 0.34

row,Sequence,gcPBM binding intensity (ln)
1,TAGGAAAAAAATACAGTGCAATTTTTATATAAATAA [GTGCAC_site9979],8.62 ± 0.5
2,ATAATAATAAAATATATATACAAAGGTGAAATTATA [TGCATGCA_negctrl_site197],7.96 ± 0.58
3,TATTTCTTTTGGTTGGTGCATAAAATAATACAATAT [GTGCAC_site9916],11.2 ± 0.59
4,AGAATTAAAATAAAGGTGCATTTTTTTGTTTCATGT,9.94 ± 0.23
5,ACATTAAGACACATTGCACACGTGCACCCATAGAAA [CACACA_site8029],10.965 ± 0.007
6,ATATATATTATATATAGTACTTTTTTGCGCAAATAT [XGTACX_site6849],8.08 ± 0.44
7,TTTTCATATTATAGTGCACACAAAAATATATATATG [CACACA_site8929],11.5 ± 0.47
8,ATTTATATTACCCTTGCATGTAGGTGCAATTTTTTT [TGCATGCA_site757],10.64 ± 0.085
9,ATATATTTATTAAGGTGTACAAAAATTATGTTGCAT [XGTACX_site7546],8.26 ± 0.35
10,GTCATCAAGTATTAAGTGCATTAAAAATAAAATATA,11.3 ± 0.62
11,TAGATTATTATACTAGTGCAAATTATTTAAGAAAAA,10 ± 0.34
12,ACAATAAATATGTGGTTGCACTTATAATATATTTAT,8.66 ± 0.4
13,AAATAAATTTGACCAGTGCAATAACTTTGTATACCT [GTGCAC_site9446],11.2 ± 0.64
14,AAGGAATATGTATATACACACAGGTACATATATATA [CACACA_site441],8.16 ± 0.71
15,TCCTGCCTCTCTTTGGTGCGTTGTAACCCTCGAGGA,10.3 ± 0.11
16,GTGCATAAATCATACACACACACATATATATATATA [CACACA_site2423],10.4 ± 0.67
17,AAATCACATAAAACATAATCAAATGAAATATAATCA [CACACA_negctrl_site123],7.38 ± 0.6
18,CATATAAAAATATATGCACACAAATAAAAAATTATA [CACACA_site9210],8.94 ± 0.39
19,TTTATTTTATTCACTATCATAAGCAAAACTTAAACA [GTGCAC_negctrl_site287],7.6 ± 0.4
20,ATATTTTCTTTTTAAAGTACATATTTGATTACAATA [XGTACX_site8414],7.66 ± 0.5
21,TTTGTGTTTATAAATTGTACAAAGGTGCAAGAAGAA [XGTACX_site2159],11.1 ± 0.87
22,ATTATTTGATTAAAGGTGCAAGGATAATAATAAAAC,9.47 ± 0.17
23,TATACTTTATATATTTTGTATATATATTTTTTTTAT [TGCATGCA_negctrl_site530],7.5 ± 0.28
24,GATAAAATGAGACCAGTGCATTATTAGTTGTACACC,11.3 ± 0.53
25,AAAAGTCTCTTTTTAGTGCACATTTTATTTAAATAT,11.32 ± 0.078

row,Sequence,gcPBM binding intensity (ln)
1,CATTTGCACCCGCACACACACATAAAAAGAAAAATA [CACACA_site4350],10.7 ± 0.8
2,TAATATAAAGAAATATCAATAATTTGGGCAAATGCC [GTGCAC_negctrl_site621],7.53 ± 0.45
3,TATATATAAATATATGTGCACTTTTTATATTTATAT,11 ± 0.13
4,AATAACTATATATGTGTGCACAAAAATTTGACATAA,10.7 ± 0.049
5,TTTTTTTGTTAAAAGGTGCTAATATATATAAGTGCT,10.1 ± 0.45
6,ATATATATTATATAAGTGCATAATATTCTTTCTTTT,10.5 ± 0.25
7,AAAAACAAACTGTGCATGCACCAAAAAAAAAAAAAA,10.4 ± 0.35
8,TAGAACAAATAAAACACACACATATATATATATATG [CACACA_site2768],8.06 ± 0.41
9,ACTTTAACCTGAACGGTGCATAAAATTTTGGCATTA,10.9 ± 0.35
10,TTTTTAAAAAAACATACACACAAAAAAAAAAAAAAA [CACACA_site3935],8.11 ± 0.67
11,ATCCTCTTTACAATATGTACATAAATATATATTTAT [XGTACX_site8001],8.47 ± 0.43
12,CAGCTCTTAAAAATTACACACATATACACATATATA [CACACA_site9073],7.5 ± 0.54
13,ACATTTTTTTTTTTTTTTCTTTTTCTTTTTCTTTTT [CACACA_negctrl_site1295],7.72 ± 0.52
14,ACAAAACTCTTTAATTGTACAAATATAATATAAAAA [XGTACX_site5690],7.74 ± 0.63
15,AATATAAGGATATATACACACATAAATACATACATA [CACACA_site7859],7.67 ± 0.59
16,CAATATTATAGATATACACACATAATGTGTAAAAAC [CACACA_site6631],7.87 ± 0.79
17,AAGGTAGAAATATGTTGTACGGTTTGGAGGAAGCAA [XGTACX_site1105],8.12 ± 0.49
18,CATTATTATGATAGTTGTACAATTTTTATAAAAAAT [XGTACX_site4411],7.93 ± 0.35
19,ATAATTTCATAATACGTGCACATAATATATAAAAAA,11.385 ± 0.007
20,TTATAAAATATTTATGCATGTGAAGAATATTATAAA [TGCATGCA_site1047],8.42 ± 0.34
21,ACCTTATTTAGTTATAGTACACAAAGTATTAAACAT [XGTACX_site8418],8.46 ± 0.46
22,TATCATTTATATATGTGTACTTATTTATTTATTTAT [XGTACX_site7961],7.96 ± 0.28
23,AGGATACACGGACACACACACATATAGATTTATATA [CACACA_site6552],8.14 ± 0.2
